Screens (PubChem BioAssay)
C diff HTS – C. difficile growth inhibitors, primary screen, HTS. Clostridium difficile clinical isolate growth, OD600, 24 h; stronger effect = lower value. 86,000 tested, 0.25% active. growth activity, negative = inhibition, % at 16 µg/mL (by protocol). AID 1259249, 2017;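 active = mean growth activity at or below -80% and every replicate also at or below -80%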
T cruzi growth-1 – T. cruzi intracellular proliferation inhibitors, primary screen, cell-based, beta-gal Tulahuen parasites, NIH3T3 host, luminescence; 77,000 tested, 5.9% active; AID 624255, 2012; inhibition, % at 8.34 µM; T. cruzi beta-gal in NIH3T3, GalScreen luminescence, 90 h;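 active = mean inhibition above about 93%, with at least 55% of replicates each passing it, limit read from the data, passing the limit was not always enough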
Pf Dd2 growth – P. falciparum Dd2 growth inhibitors, primary screen, SYBR Green fluorescence, single dose replicates | activity change, % at 10 µM | 72 h; stronger effect = lower value | 94,000 tested, 2.3% active; in the data active = activity change below about -80%
T cruzi growth-2 – T. cruzi intracellular proliferation inhibitors, confirmation, cell-based, NIH3T3 host, beta-gal parasite, luminescence, cherry-pick. T. cruzi beta-gal in NIH3T3, GalScreen luminescence, 90 h. 5,600 tested, 72% active. shares compounds with T cruzi growth-1. inhibition, % at 8.35 µM. AID 651739, 2012;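 active = mean replicate inhibition above about 95% and at least 55% of replicates individually reaching it, limit read from the data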
T cruzi growth-3 – inhibitors of intracellular T. cruzi replication, confirmation, NIH3T3 host cells, beta-gal parasites, cherry-pick, set 2; inhibition, % at 2.09 µM; T. cruzi beta-gal in NIH3T3, GalScreen luminescence, 90 h; 5,600 tested, 21% active; AID 651740, 2012; shares compounds with T cruzi growth-1;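 active = mean inhibition above about 95%, with at least 55% of replicates also reaching it, limit read from the data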
3T3 cytotox – cytotoxicity in mouse NIH/3T3 fibroblasts, confirmation, cytotoxicity control for T. cruzi proliferation inhibitor project, cell-based, cherry-pick, single point; cytotoxicity (signal decrease), % at 8.35 µM; NIH/3T3 viability, CellTiter-Glo ATP luminescence, 90 h; AID 651742, 2012; shares compounds with T cruzi growth-1; 5,600 tested, 14% active;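 active = mean signal decrease across replicates above about 35% based on untreated-well scatter, with enough replicates individually passing, limit read from the data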
3T3 cytotox 2 – NIH/3T3 fibroblast cytotoxicity, confirmation, cytotoxicity control, cell-based, cherry-pick, single point, set 2. shares compounds with T cruzi growth-1. NIH/3T3 viability, CellTiter-Glo ATP luminescence, 90 h. inhibition, % at 24.9 µM. 5,600 tested, 56% active;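 active = mean loss of cell viability signal at or above a set limit, and enough replicates individually reaching it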
Numbers stand for hits; – = inactive; ? = inconclusive; · = no result given; + = active, no number. An excerpt weighted towards active compounds, which were near 6.7% of everything screened.

SMILES	C diff HTS	T cruzi growth-1	Pf Dd2 growth	T cruzi growth-2	T cruzi growth-3	3T3 cytotox	3T3 cytotox 2
O=C(Nc1ccccc1)N1C[C@@H]2[C@H](c3ccccc31)[C@H](CO)N2Cc1ccccc1Cl	–	?	–	97	–	–	–
O=C(Nc1cc(Cl)cc(Cl)c1)N[C@@H]1CC[C@@H](CCNS(=O)(=O)c2cccc(F)c2)O[C@H]1CO	–	–	–	·	·	·	·
COc1ccccc1-c1ccc([C@@H]2[C@@H](CO)N3CCCCN(C(=O)NC4CCCC4)C[C@H]23)cc1	–	–	–	·	·	·	·
Cc1cccc(S(=O)(=O)N2CC[C@@H]3[C@H](CO)Nc4ccc(-c5ccccc5F)cc4[C@@H]32)c1	–	–	–	·	·	·	·
COc1ccc(NC(=O)Nc2ccc3c(c2)C(=O)N([C@@H](C)CO)C[C@@H](C)[C@H](CN(C)S(=O)(=O)c2ccc(C)cc2)OCCCC[C@@H](C)O3)cc1	·	–	–	·	·	·	·
C[C@H]1CN([C@@H](C)CO)C(=O)c2cc(NS(=O)(=O)c3ccc(Cl)cc3)ccc2O[C@@H]1CN(C)Cc1ccc(Cl)c(Cl)c1	–	–	–	·	·	·	·
C/C=C/c1ccc([C@H]2[C@@H](CO)N(c3nc(CC)cs3)[C@H]2CNC(C)C)cc1	–	98	–	98	–	–	103
COc1ccc(S(=O)(=O)Nc2ccc3c(c2)C(=O)N([C@@H](C)CO)C[C@@H](C)[C@@H](CN(C)Cc2ccc4c(c2)OCO4)OCCCC[C@@H](C)O3)cc1	–	–	–	·	·	·	·
CC(=O)N(C)C[C@@H]1Oc2cc(-c3cccc(F)c3)ccc2S(=O)(=O)N([C@@H](C)CO)C[C@H]1C	–	–	–	·	·	·	·
C[C@@H]1CN([C@@H](C)CO)C(=O)c2cc(NC(=O)c3ccncc3)ccc2O[C@@H](C)CCCCO[C@@H]1CN(C)C(=O)C1CCCCC1	–	–	–	·	·	·	·
CCS(=O)(=O)N1CC2(C1)[C@@H](c1ccccc1)[C@@H](CO)N2C(=O)C1CCCC1	–	·	–	·	·	·	·
O=C(NCC1CC1)[C@@H]1[C@@H](CO)[C@@H]2Cn3c(ccc(-c4cccnc4)c3=O)[C@@H]2N1Cc1cocn1	–	–	–	·	·	·	·
C[C@H]1CCCCO[C@H](CN(C)S(=O)(=O)c2ccc(Cl)cc2)[C@@H](C)CN([C@@H](C)CO)C(=O)c2cc(NC(=O)C3CCCCC3)ccc2O1	–	110	-85	110	101	–	–
C[C@H](CO)N1C[C@H](C)[C@H](CN(C)C(=O)Nc2ccc(C(F)(F)F)cc2)OCCCC[C@H](C)Oc2ccc(NC(=O)Nc3ccc4c(c3)OCO4)cc2C1=O	–	111	–	100	109	–	–
COc1ccc2c3c(n(C)c2c1)[C@H](CO)N(C(=O)Nc1ccc(F)cc1)CC31CCN(C(=O)NC2CCCC2)CC1	–	·	?	·	·	·	·
O=C(NCc1ccc(F)cc1)[C@@H]1[C@@H](CO)[C@@H]2Cn3c(cccc3=O)[C@H]1N2Cc1cccnc1	–	100	–	–	–	–	–
O=C(C[C@H]1C[C@@H]2c3cc(NC(=O)C4CCOCC4)ccc3O[C@@H]2[C@H](CO)O1)NCCN1CCCCC1	–	170.7	–	–	–	–	–
CCC(=O)Nc1ccc2c(c1)C(=O)N(C)C[C@@H](OC)[C@@H](C)CN(CCc1ccccc1)[C@@H](C)CO2	·	–	–	·	·	·	·
O=S(=O)(c1ccccc1)N1C[C@H]2[C@@H](c3ccccc31)[C@H](CO)N2Cc1ccc2c(c1)OCO2	–	?	–	–	–	–	–
O=C(c1ccccn1)N1CC[C@H]2[C@H](CO)Nc3ccc(-c4ccc(F)cc4)cc3[C@H]21	–	?	–	108	98	–	29
CC(C)NC(=O)N(C)C[C@@H]1Oc2cc(C#Cc3cccc(F)c3)ccc2S(=O)(=O)N([C@H](C)CO)C[C@@H]1C	–	–	–	·	·	·	·
COc1ccc2c3c(n(C)c2c1)[C@H](CO)N(C(=O)C1CCCC1)CC31CN(C(=O)CN(C)C)C1	·	·	–	·	·	·	·
C[C@@H]1CN([C@@H](C)CO)C(=O)c2cc(NC(=O)Cc3ccccc3)ccc2O[C@@H](C)CCCCO[C@H]1CN(C)S(=O)(=O)c1ccc(Cl)cc1	–	–	–	·	·	·	·
